# From publication PMC3218832
# Experiments:
# Assay in all cases: protein binding microarray; high values mean tight binding
# Settings in all cases: dsDNA, one strand shown
# [1] = biological target: RELARELA (p65 homodimer) (Homo sapiens, UniProt Q04206 1-307)
# [2] = biological target: p50p50 homodimer (Homo sapiens, UniProt P19838 7-356)
# [3] = biological target: T1, p52p52 homodimer (Homo sapiens, UniProt Q00653 4-332)
# T1 sequence: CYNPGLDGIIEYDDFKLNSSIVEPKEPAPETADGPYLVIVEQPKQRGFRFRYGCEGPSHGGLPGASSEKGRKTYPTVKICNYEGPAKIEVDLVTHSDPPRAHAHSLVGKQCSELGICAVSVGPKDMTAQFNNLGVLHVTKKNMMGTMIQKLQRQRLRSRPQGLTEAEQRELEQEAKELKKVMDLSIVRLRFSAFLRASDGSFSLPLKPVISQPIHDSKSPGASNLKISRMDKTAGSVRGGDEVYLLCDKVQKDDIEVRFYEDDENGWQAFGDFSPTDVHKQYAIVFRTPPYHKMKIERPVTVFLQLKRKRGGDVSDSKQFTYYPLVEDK
# [4] = biological target: RELA (p65) subunit of heterodimer;p50 subunit (Homo sapiens;Homo sapiens, UniProt Q04206;P19838 1-307;7-356)
# [5] = biological target: RELA (p65) subunit of heterodimer;p52 subunit (Homo sapiens;Homo sapiens, UniProt Q04206;Q00653 1-307;4-332)
# [6] = biological target: RELB subunit;p50 subunit (Homo sapiens;Homo sapiens, UniProt Q01201;P19838 120-401;7-356)
# [7] = biological target: T2, RELB subunit;p52 subunit (Homo sapiens;Homo sapiens, UniProt Q01201;Q00653 120-401;4-332)
# T2 sequence 1: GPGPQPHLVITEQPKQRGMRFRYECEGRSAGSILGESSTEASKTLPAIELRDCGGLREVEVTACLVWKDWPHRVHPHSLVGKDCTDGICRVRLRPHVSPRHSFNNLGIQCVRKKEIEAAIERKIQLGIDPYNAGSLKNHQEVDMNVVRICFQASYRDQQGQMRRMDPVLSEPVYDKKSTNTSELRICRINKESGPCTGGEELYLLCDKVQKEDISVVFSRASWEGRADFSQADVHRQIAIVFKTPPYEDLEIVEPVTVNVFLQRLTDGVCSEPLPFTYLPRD
# T2 sequence 2: T1 sequence
# [8] = biological target: C-Rel subunit;p50 subunit (Homo sapiens;Homo sapiens, UniProt Q04864;P19838 1-285;7-356)
# [9] = biological target: T3, C-Rel subunit;p52 subunit (Homo sapiens;Homo sapiens, UniProt Q04864;Q00653 1-285;4-332)
# T3 sequence 1: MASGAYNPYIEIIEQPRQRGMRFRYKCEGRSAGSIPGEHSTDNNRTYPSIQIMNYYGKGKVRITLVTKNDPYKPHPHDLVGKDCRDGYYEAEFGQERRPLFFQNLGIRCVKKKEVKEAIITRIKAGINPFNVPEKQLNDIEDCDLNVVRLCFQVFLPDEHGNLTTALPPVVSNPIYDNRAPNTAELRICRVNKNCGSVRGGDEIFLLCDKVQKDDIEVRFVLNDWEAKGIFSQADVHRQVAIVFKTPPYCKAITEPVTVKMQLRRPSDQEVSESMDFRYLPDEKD
# T3 sequence 2: T1 sequence
# Sequence of RELA (p65) subunit of heterodimer;p50 subunit (Q04206 1-307, chain 1 of 2): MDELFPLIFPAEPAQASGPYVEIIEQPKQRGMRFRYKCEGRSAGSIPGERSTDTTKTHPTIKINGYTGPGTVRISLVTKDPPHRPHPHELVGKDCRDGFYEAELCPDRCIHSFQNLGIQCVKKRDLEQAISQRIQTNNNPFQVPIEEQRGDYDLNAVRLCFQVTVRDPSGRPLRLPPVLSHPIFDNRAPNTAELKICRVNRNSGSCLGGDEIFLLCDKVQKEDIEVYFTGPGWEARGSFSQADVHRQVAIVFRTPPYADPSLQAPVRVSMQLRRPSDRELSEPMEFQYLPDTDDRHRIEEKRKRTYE
# Sequence of RELA (p65) subunit of heterodimer;p50 subunit (P19838 7-356, chain 2 of 2): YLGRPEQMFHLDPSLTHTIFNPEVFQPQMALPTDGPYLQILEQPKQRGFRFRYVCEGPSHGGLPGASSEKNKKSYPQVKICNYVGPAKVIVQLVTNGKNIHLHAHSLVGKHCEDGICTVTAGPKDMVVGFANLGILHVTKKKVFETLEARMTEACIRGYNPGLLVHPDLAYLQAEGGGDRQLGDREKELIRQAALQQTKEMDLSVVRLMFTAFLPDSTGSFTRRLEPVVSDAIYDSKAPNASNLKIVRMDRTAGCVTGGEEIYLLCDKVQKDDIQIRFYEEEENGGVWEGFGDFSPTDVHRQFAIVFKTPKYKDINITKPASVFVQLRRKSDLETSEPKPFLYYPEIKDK
# Sequence of RELARELA (p65 homodimer) (Q04206 1-307): as the sequence (Q04206 1-307, chain 1 of 2) above
# Sequence of p50p50 homodimer (P19838 7-356): as the sequence (P19838 7-356, chain 2 of 2) above
Sequence,binding signal [1],binding signal [2],binding signal [3],binding signal [4],binding signal [5],binding signal [6],binding signal [7],binding signal [8],binding signal [9]
CAGGTTACCCC,0.269 z-score,0.178 z-score,0.0851 z-score,0.345 z-score,0.253 z-score,0.443 z-score,0.629 z-score,0.552 z-score,0.49 z-score
AGAGAGGCCCC,-0.813 z-score,-0.259 z-score,-0.348 z-score,-0.461 z-score,-0.565 z-score,-0.342 z-score,-0.35 z-score,-0.436 z-score,-0.513 z-score
CAAGGGTCCCT,-0.447 z-score,0.337 z-score,0.26 z-score,-0.269 z-score,0.0513 z-score,0.363 z-score,0.276 z-score,-0.315 z-score,-0.166 z-score
AAGGAACCCCT,-0.469 z-score,0.961 z-score,0.532 z-score,0.281 z-score,0.861 z-score,0.479 z-score,0.874 z-score,0.215 z-score,0.603 z-score
GAATAACTCCT,-0.147 z-score,-1.37 z-score,-0.713 z-score,-0.733 z-score,-0.946 z-score,-0.919 z-score,-0.853 z-score,-0.82 z-score,-0.791 z-score
GGATGACTCCC,-0.304 z-score,-0.794 z-score,-0.473 z-score,-0.49 z-score,-0.701 z-score,-0.618 z-score,-0.826 z-score,-0.932 z-score,-0.692 z-score
GGGGGTGCCCC,1.45 z-score,0.814 z-score,3.15 z-score,2.21 z-score,2.88 z-score,2.52 z-score,2.27 z-score,1.67 z-score,2.5 z-score
GAAAAGGCCCC,-0.413 z-score,0.523 z-score,0.108 z-score,0.289 z-score,0.416 z-score,0.151 z-score,0.246 z-score,-0.101 z-score,0.313 z-score
GAGGTCCCCCT,0.588 z-score,1.14 z-score,0.954 z-score,1.63 z-score,1.22 z-score,1.56 z-score,1.97 z-score,1.28 z-score,1.05 z-score
AGGTAATTCCT,1.47 z-score,0.62 z-score,1.15 z-score,0.471 z-score,0.62 z-score,0.351 z-score,0.553 z-score,0.224 z-score,0.709 z-score
AGAATTGCCCT,0.531 z-score,-0.747 z-score,-0.409 z-score,0.222 z-score,-0.0792 z-score,-0.516 z-score,-0.558 z-score,-0.0961 z-score,0.0532 z-score
AAAAGTCTCCC,0.0565 z-score,0.0889 z-score,-0.045 z-score,0.215 z-score,0.0155 z-score,0.205 z-score,0.142 z-score,0.0274 z-score,-0.177 z-score
GAAAGTGCCCC,0.518 z-score,0.277 z-score,0.105 z-score,0.655 z-score,0.365 z-score,0.443 z-score,0.479 z-score,0.607 z-score,0.511 z-score
GGAATTACCCC,2.91 z-score,0.961 z-score,1.76 z-score,1.92 z-score,2.08 z-score,1.18 z-score,1.85 z-score,1.44 z-score,2.35 z-score
CGATAATTCCC,2.04 z-score,0.948 z-score,0.738 z-score,1.43 z-score,0.974 z-score,0.871 z-score,0.87 z-score,1.51 z-score,1.12 z-score
GAGGAAATCCT,0.229 z-score,-0.905 z-score,-0.463 z-score,-0.399 z-score,-0.425 z-score,-0.858 z-score,-0.718 z-score,-0.315 z-score,-0.369 z-score

Sequence,binding signal [1],binding signal [2],binding signal [3],binding signal [4],binding signal [5],binding signal [6],binding signal [7],binding signal [8],binding signal [9]
AAGAGAGTCCT,0.889 z-score,-0.892 z-score,-0.435 z-score,-0.32 z-score,-0.676 z-score,-0.818 z-score,-0.673 z-score,-0.59 z-score,-0.442 z-score
CGATTGTCCCT,0.353 z-score,1.16 z-score,1.18 z-score,0.871 z-score,0.943 z-score,1.29 z-score,1.27 z-score,0.77 z-score,0.66 z-score
GGGGGCGCCCT,0.992 z-score,0.922 z-score,1.68 z-score,1.43 z-score,1.58 z-score,1.12 z-score,1.33 z-score,0.776 z-score,1.34 z-score
CAAGAACCCCC,-0.244 z-score,1.28 z-score,1.21 z-score,1.6 z-score,1.28 z-score,1.46 z-score,1.32 z-score,1.04 z-score,0.879 z-score
GGGTAACCCCT,1.23 z-score,0.71 z-score,1.97 z-score,1.42 z-score,1.8 z-score,0.672 z-score,1.45 z-score,0.858 z-score,1.95 z-score
AGGGACGTCCT,0.554 z-score,0.528 z-score,1.06 z-score,0.549 z-score,0.923 z-score,0.448 z-score,0.709 z-score,0.177 z-score,0.67 z-score
GAATGGATCCC,-0.423 z-score,-0.946 z-score,-0.505 z-score,-0.796 z-score,-0.763 z-score,-0.777 z-score,-0.774 z-score,-1.02 z-score,-0.839 z-score
GGGTAGTTCCT,0.746 z-score,0.495 z-score,0.541 z-score,0.394 z-score,0.345 z-score,-0.0983 z-score,0.0547 z-score,0.249 z-score,0.583 z-score
GGAAGGGCCCC,-0.533 z-score,-0.314 z-score,-0.0891 z-score,0.16 z-score,0.159 z-score,-0.313 z-score,-0.107 z-score,-0.00222 z-score,0.327 z-score
AAAGGATCCCT,-0.446 z-score,-0.455 z-score,-0.198 z-score,-0.582 z-score,-0.469 z-score,-0.388 z-score,-0.424 z-score,-0.748 z-score,-0.634 z-score
CAGAAAGTCCT,1.03 z-score,-0.724 z-score,-0.508 z-score,-0.351 z-score,-0.61 z-score,-0.693 z-score,-0.785 z-score,-0.362 z-score,-0.371 z-score
GAAAGTTCCCT,0.999 z-score,1.15 z-score,1.11 z-score,1.12 z-score,1.03 z-score,0.985 z-score,0.987 z-score,0.705 z-score,0.73 z-score
AAAATTTTCCT,1.75 z-score,0.214 z-score,0.0641 z-score,0.434 z-score,0.225 z-score,-0.311 z-score,-0.176 z-score,0.47 z-score,0.322 z-score
AGGGGGGCCCT,-0.0645 z-score,0.812 z-score,0.991 z-score,0.478 z-score,1.13 z-score,0.542 z-score,1.2 z-score,0.525 z-score,1.04 z-score
CAAAAACCCCT,1.05 z-score,1.47 z-score,2.66 z-score,1.84 z-score,2.09 z-score,2.09 z-score,2.18 z-score,1.37 z-score,2.28 z-score
